# Test results published in PubChem BioAssay (Tox21).
# Inconclusive results are not listed. The source made the active and inactive calls. Calls come from the whole dose curve; as a rule, active = well fitted cell-killing curve with a large enough effect in the repeat runs; inconclusive = weak or mixed curves, or effect the other way; inactive = flat fitted curve, though single readings scatter.
# Experiment: Nuclear factor erythroid 2-related factor 2/antioxidant responsive element (Nrf2/ARE) small molecule agonists: qHTS cell viability counter screen in human keratinocytes (AID 1919968); note: nearly all actives have a fitted effect of over 55% in size
# Settings: KeratinoSens HaCaT ARE cells viability, CellTiter-Fluor, 24 h; series mostly up to 92.4 µM; activity change, negative = cytotoxicity: at the top concentration
# From the text: U.S. Tox21 Program National Center for Advancing Translational Sciences [NCATS] Division of Preclinical Innovation [DPI] U.S. Environmental Protection Agency [EPA] National Institutes of Environmental Health Sciences [NIEHS] National Toxicology Program [NTP] U.S. Food and Drug Administration [FDA] Tox21 Assay Overview: Oxidative stress has been implicated in the pathogenesis of a variety of diseases ranging from cancer to neurodegeneration. The antioxidant response element (ARE) signaling pathway plays an important role in the amelioration of oxidative stress. The KeratinoSens (Givaudan, Switzerland) is an in vitro test method which quantifies luciferase induction as a measure of activation of Keap1-Nrf2-antioxidationt/electrophile response element (ARE) dependant pathway in HaCaT human keratinocytes stably transfected with a selectable plasmid. The KeratinoSens assay is a cell-based assay with a reporter cell line to detect potential skin sensitizers by their ability to induce the Nrf2/ARE-response. The activation of the report gene under culture conditions can be detected by ONE-Glo Luciferase Assay System (Promega, Madison, WI). This cell line has been used to screen the Tox21 10K compound library to identify agonists that induce oxidative stress. The cytotoxicity of the Tox21 compound library against the KS-ARE cell line was tested in parallel by measuring the cell viability using CellTiter- Fluor assay system (Promega, Madison, WI) in the same wells.
# Tox21 Assay Protocol Summary: HaCaT derived cell line KeratinoSens were dispensed at 1,500 cells/5uL/well in 1536-well white wall/solid bottom plates using a Multidrop Combi (ThermoFisher Scientific, Waltham, MA) dispenser. After the assay plates were incubated at 37 C/5% CO2 for 5 h, 23 nL of compounds dissolved in DMSO, positive controls or DMSO only was transferred to the assay plate by a pintool workstation (Kalypsys, San Diego, CA). The plates were incubated at 37 C/5% CO2 for 23 h, followed by addition of 1uL/well of CellTiter-Fluor reagent into the assay plates using a Flying Reagent Dispenser (Aurora Discovery, San Diego, CA) for cell viability readout that measures cytotoxicity. After 1 h incubation at 37 C/5% CO2 the fluorescence intensity was measured using a ViewLux (PerkinElmer, Shelton, CT) plate reader.
# % is set by controls: 0 for no effect and ±100 for the full control effect; potency is the fitted concentration of half-maximal effect.
SMILES,"activity change, negative = cytotoxicity",Potency
CCOC(=O)OC(C)OC1=C(C(=O)Nc2ccccn2)N(C)S(=O)(=O)c2ccccc21 (stereo not given),0.207% [at 42.5 µM] (inactive),–
CN(C)C/C=C(/c1ccc(Br)cc1)c1cccnc1,3.75% [at 42.5 µM] (inactive),–
CC(C)OC(=O)c1ccccc1,1.48% (inactive),–
CC1CC(C)C(=O)C1=O (stereo not given),-0.693% (inactive),–
O=[N+]([O-])c1ccc(/C=N\O)o1,-0.112% [at 42.5 µM] (inactive),–
COc1ccc(-c2cc(=O)c3c(O)cc(O[C@@H]4O[C@H](CO[C@@H]5O[C@@H](C)[C@H](O)[C@@H](O)[C@H]5O)[C@@H](O)[C@H](O)[C@H]4O)cc3o2)cc1O,-15.5% [at 42.5 µM] (inactive),–
CN(C)CCC=C1c2ccccc2C=Cc2ccccc21,-10.6% [at 42.5 µM] (inactive),–
CCN(CC)CCNc1ccc(CNC=O)c2sc3ccc(OC)cc3c(=O)c12,–,54.5 µM (active)
CCCCOCC(C)O (stereo not given),0.0634% (inactive),–
O=C1[C@H]2CCCC[C@H]2C(=O)N1CCCCN1CCN(c2nsc3ccccc23)CC1,-8.48% [at 42.5 µM] (inactive),–
NC(=O)N(O)[C@@H]1C=C[C@H](Oc2cccc(Oc3ccc(F)cc3)c2)C1,-11.9% (inactive),–
CCCCC(CC)CN1C(=O)C2C3C=CC(C3)C2C1=O (stereo not given),0.737% (inactive),–
CCN(CC)C(=O)Nc1ccc(OCC(O)CNC(C)(C)C)c(C(C)=O)c1 (stereo not given),-16% [at 42.5 µM] (inactive),–
CCCCCCCCCCCCOC(=O)c1ccc(O)cc1,–,43.6 µM (active)
Nc1nc(-c2ccccc2)c(Br)c(=O)[nH]1,-0.599% [at 42.5 µM] (inactive),–
CCCCNc1c(C(=O)OCC)c(C)nc2c1cnn2CC,0.596% [at 42.5 µM] (inactive),–
CN1CCN(C2=Nc3ccccc3Oc3ccc(Cl)cc32)CC1,-13.5% [at 42.5 µM] (inactive),–
CC(=O)CCc1ccc(O)cc1,3.16% (inactive),–
CC(NN)c1ccccc1 (stereo not given),-0.107% [at 19 µM] (inactive),–
CN1CCN(CC(=O)N2c3ccccc3C(=O)Nc3cccnc32)CC1,0.0434% [at 8.39 µM] (inactive),–

SMILES,"activity change, negative = cytotoxicity",Potency
CCN(CC)C(=O)N(CC)CC,1.34% (inactive),–
NS(=O)(=O)c1cc(C(=O)O)cc(N2CCCC2)c1Oc1ccccc1,4.47% [at 42.5 µM] (inactive),–
CC(C)SCc1ccco1,-3.39% [at 42.5 µM] (inactive),–
Cc1ccc(S(=O)(=O)NC(=O)NN2CC3CCCC3C2)cc1 (stereo not given),2.08% [at 42.5 µM] (inactive),–
C=C(C)C(=O)OCCCC,1.57% (inactive),–
CC(C)c1ccc(C(=O)N=C(N)N)cc1S(C)(=O)=O,1.56% [at 42.5 µM] (inactive),–
CC(C=O)Cc1ccc(C(C)C)cc1 (stereo not given),3.34% (inactive),–
CCC(=O)Oc1ccc2c(c1)CC[C@@H]1[C@@H]2CC[C@@]2(C)[C@H]1C[C@@H](OC(=O)CC)[C@@H]2OC(=O)CC,1.44% [at 42.5 µM] (inactive),–
O[C@@H](CNC[C@H](O)[C@H]1CCc2cc(F)ccc2O1)[C@@H]1CCc2cc(F)ccc2O1,–,23.7 µM (active)
C[C@H](N)C(=O)N[C@@H](C)C(=O)NC1[C@H]2CN(c3nc4c(cc3F)c(=O)c(C(=O)O)cn4-c3ccc(F)cc3F)C[C@@H]12 (stereo not given in full),1.2% [at 42.5 µM] (inactive),–
COC(=O)CCCCC(CCSS/C(CCO)=C(\C)N(C=O)Cc1cnc(C)nc1N)SC(C)=O (stereo not given),-3.49% [at 42.5 µM] (inactive),–
C/C(=N/NC(=O)c1ccncc1)C(=O)O,1.01% [at 42.5 µM] (inactive),–
CN(C)CCN(Cc1ccsc1)c1ccccn1,6.63% [at 42.5 µM] (inactive),–
Cc1ccc(N(CC2=NCCN2)c2cccc(O)c2)cc1,2.3% [at 42.5 µM] (inactive),–
Nc1cc(C(=O)O)c(O)c(S(=O)(=O)O)c1,11.8% (inactive),–
Clc1ccc2c(c1)CCc1cccnc1C2=C1CCNCC1,–,29.8 µM (active)
C[Si]1(C)O[Si](C)(C)O[Si](C)(C)O1,-3.75% (inactive),–
C=C[C@@H](C)CCC=C(C)C,-3.45% (inactive),–
Cc1nc2ccccc2n1Cc1ccc(Cl)cc1,–,1.68 µM (active)
CCCCOC(=O)/C=C\C(=O)OCCCC,-3.89% (inactive),–
